Measured values from PubChem BioAssay (Tox21).
Where “and” joins values, the source holds several entries; their conditions need not be identical. Equal values may be shown once. Results filed as inconclusive are left out. Calls of active or inactive are those of the source. Unless noted, calls come from the whole dose curve; as a rule, active = well fitted curve in the direction sought with a large enough effect in the repeat runs; inconclusive = weak or mixed curves; inactive = no such curve, though single readings can be large; an effect the other way counts as inactive or inconclusive.

Columns and labels:
[1] = qHTS assay to identify small molecule antagonists of the progesterone receptor (PR) signaling pathway - cell viability counter screen (AID 1346798); note: nearly all actives have a fitted effect of over 50% in size; note: potency is the fitted concentration of half-maximal effect
In short: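 Cytotoxicity read as CellTiter-Glo luminescence (30 min, room temperature) in the same wells as the beta-lactamase readout. HEK293T PR-UAS-bla cells in charcoal-stripped 2% FBS received compound and R5020, then 16 h at 37C, 5% CO2.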

[2] = qHTS assay to identify small molecule agonists of the progesterone receptor (PR) signaling pathway - cell viability counter screen (AID 1346799; calls by dose curve; note: nearly all actives have a fitted effect of over 45% in size; note: potency is the fitted concentration of half-maximal effect)
In short: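 Cytotoxicity measured by CellTiter-Glo luminescence (30 min, RT) in the same wells as the PR beta-lactamase agonist read. Those HEK293T cells had 16 h compound treatment at 37 C in 2% charcoal-stripped FBS medium.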

[3] = qHTS assay to identify small molecule agonists of the TGF-beta/Smad signaling pathway - cell viability counter screen (AID 1346829); note: nearly all actives have a fitted effect of over 45% in size; note: potency is the fitted concentration of half-maximal effect
In short: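 Same-well cytotoxicity: CellTiter-Glo added after the 2 hr room-temperature beta-lactamase substrate step, luminescence measured 30 min later; cells had 5 hr of compound at 37 C.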

[4] = qHTS assay to identify small molecule agonists of the TGF-beta/Smad signaling pathway (AID 1346859; active = well fitted activation curve with a large enough effect in the signal ratio in the repeat runs, not every such curve was filed as active; the % refers to the signal ratio; note: series mostly up to about 77 µM; % is set by controls: 0 for no effect and ±100 for the full control effect)
In short: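 Fluorescence (ex 405 nm; em 460 and 530 nm) was read 2 h after LiveBLAzer FRET substrate at RT. The preceding compound treatment of overnight-plated SBE-bla HEK293T cells lasted 5 h at 37 C.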

[5] = target: Thyrotropin-releasing hormone receptor (Homo sapiens) (UniProt P34981); assay: qHTS assay to identify small molecule antagonists of the thyrotropin-releasing hormone receptor (TRHR) signaling pathway (AID 1346877; active = well fitted inhibition curve with a large enough effect in the repeat runs, not every such curve was filed as active; note: potency is the fitted concentration of half-maximal effect)
In short: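 TRHR-expressing HEK293 cells loaded with calcium dye for 2 h at 37 C; compounds pre-incubated 5 min at room temperature before TRH challenge at 1 nM final. Intracellular calcium fluorescence read kinetically for 3 min; 15 concentrations in triplicate.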

[6] = target: Thyrotropin-releasing hormone receptor (Homo sapiens) (UniProt P34981); assay: qHTS assay to identify small molecule agonists of the thyrotropin-releasing hormone receptor (TRHR) signaling pathway (AID 1346891; calls by dose curve; note: potency is the fitted concentration of half-maximal effect; for activation: series mostly up to about 58 µM; % is set by controls: 0 for no effect and ±100 for the full control effect)
In short: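 Agonist-mode intracellular calcium readout: kinetic fluorescence over 3 min at 1 s intervals after compound addition to TRHR-HEK293 cells (18 h seeded, 2 h dye-loaded at 37 C). Fifteen concentrations, triplicates.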

[7] = Human pregnane X receptor (PXR) small molecule agonists, qHTS cell viability counter screen (AID 1346977); note: nearly all actives have a fitted effect of over 50% in size; note: potency is the fitted concentration of half-maximal effect
In short: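 Same-well viability read: CellTiter-Fluor added after 23 hr compound exposure, fluorescence measured 1 hr later. Cells were PXR-Luc HepG2 seeded at 2,000/well in 5% charcoal-stripped FBS medium, rested 5 hr before dosing at 37 C.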

[8] = Caspase-3/7 induction in HepG2 cells by small molecules, qHTS assay (AID 1346978); note: nearly all actives have a fitted effect of over 15% in size; note: potency is the fitted concentration of half-maximal effect
In short: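 Wild-type HepG2 cells (2,000/well) were settled 5 h at 37 C, 5% CO2, then exposed to compounds in DMSO for 17 h. Caspase-3/7 activity was read by luminescence 30 min after adding Caspase-Glo 3/7 reagent at room temperature.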

[9] = Caspase-3/7 induction in CHO-K1 cells by small molecules, qHTS cell viability counter screen (AID 1346979); note: nearly all actives have a fitted effect of over 35% in size; note: potency is the fitted concentration of half-maximal effect
In short: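 Cytotoxicity counter screen: CellTiter-Fluor added to compound-treated wild-type CHO-K1 cells at 16 h (37C, 5% CO2), fluorescence measured 1 h later; same wells as caspase-3/7 measurement.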

[10] = Caspase-3/7 induction in CHO-K1 cells by small molecules, qHTS assay (AID 1346980); note: nearly all actives have a fitted effect of over 15% in size; note: potency is the fitted concentration of half-maximal effect
In short: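 Wild-type cells were seeded at 1,500 per well and settled 5 hr at 37 C, 5% CO2, then exposed to DMSO-dissolved compounds for 17 hr. Caspase-Glo 3/7 reagent was added, and luminescence was read after 30min at room temperature.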

[11] = Caspase-3/7 induction in HepG2 cells by small molecules, qHTS cell viability counter screen (AID 1346981); note: nearly all actives have a fitted effect of over 30% in size; note: potency is the fitted concentration of half-maximal effect
In short: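 Wild-type HepG2 cells, 2,000/well, settled 5 hr at 37 C, 5% CO2 before compound addition. Viability read by CellTiter-Fluor fluorescence, reagent added after 16 hr compound exposure, then 1 hr at 37C, in the same wells as the caspase read.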

[12] = target: Nuclear receptor subfamily 1 group I member 2 (Homo sapiens) (UniProt O75469); assay: Human pregnane X receptor (PXR) small molecule agonists, qHTS assay (AID 1346982); note: nearly all actives have a fitted effect of over 35% in size; note: potency is the fitted concentration of half-maximal effect; for activation: % is set by controls: 0 for no effect and ±100 for the full control effect
In short: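 PXR-Luc HepG2 reporter cells (CYP3A4-driven luciferase) in 5% charcoal-stripped FBS medium, plated 5 h before compound addition, then treated 24 h at 37C. Luciferase read by ONE-Glo luminescence after 30 min at room temperature.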

[13] = target: Acetylcholinesterase (Homo sapiens) (UniProt P22303); assay: Acetylcholinesterase (AChE) small molecule antagonists: colormetric cell-based qHTS assay (AID 1347395; calls by dose curve; note: nearly all actives have a fitted effect of over 30% in size; note: potency is the fitted concentration of half-maximal effect)
In short: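 Colorimetric readout: DTNB quantifies thiocholine from acetylthiocholine hydrolysed by endogenous AChE of SH-SY5Y cells (2,000/well, plated overnight). Compound pretreatment 30 min, substrate incubation 90 min, both 37 C.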

[14] = target: Acetylcholinesterase (Homo sapiens) (UniProt P22303); assay: Acetylcholinesterase (AChE) small molecule antagonists: enzyme-based qHTS assay (AID 1347397; calls by dose curve; note: nearly all actives have a fitted effect of over 55% in size; note: potency is the fitted concentration of half-maximal effect); details: Potency: AChE enzyme activity inhibition
In short: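 Recombinant human AChE, dispensed at 50 mU/mL, was preincubated with Tox21 10K compounds or DMSO vehicle for 30 min at room temperature. DTNB plus acetylthiocholine was then added, and thiocholine was measured colorimetrically after a further 10 min.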

[15] = qHTS assay to identify small molecule antagonists of the TGF-beta/Smad signaling pathway - cell viability counter screen (AID 1346824); note: nearly all actives have a fitted effect of over 50% in size; note: potency is the fitted concentration of half-maximal effect
In short: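 SBE-bla HEK 293T cells were plated overnight at 37 C, then given compounds in DMSO plus TGF-beta1 (added as 0.25 ng/mL solution) for 5 hr. After the bla read, CellTiter-Glo was added to the same wells and luminescence read after 30 min at room temperature.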

[16] = target: Progesterone receptor (Homo sapiens) (UniProt P06401); assay: qHTS assay to identify small molecule antagonists of the progesterone receptor (PR) signaling pathway (AID 1346795; active = well fitted inhibition curve with a large enough effect in the signal ratio in the repeat runs, not every such curve was filed as active; the % refers to the signal ratio; note: potency is the fitted concentration of half-maximal effect)
In short: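 Antagonist mode with agonist R5020 at 1 nM final and 16 hr incubation at 37C. Reporter was beta-lactamase driven by UAS in HEK293T (PR-UAS-bla), 2% charcoal-stripped serum; signal from LiveBLAzer FRET substrate, 2 hr at room temperature.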

[17] = target: Nuclear receptor subfamily 1 group I member 2 (Rattus norvegicus) (UniProt Q9R1A7); assay: Rat pregnane X receptor (rPXR) activation by small molecules, qHTS assay (AID 1346983); details: rPXR luciferase reporter cells, One-Glo luminescence, 24 h; max activation: active compounds read high; note: % is set by controls: 0 for no effect and ±100 for the full control effect; nearly all actives have a fitted effect of over 20% in size
In short: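 Cell-based rPXR luciferase reporter assay, 2,000 cells per well, rested 5hr at 37 C before compound addition in DMSO, then 24 hr at 37 C. One-Glo reagent was added and luminescence read after 30 min at room temperature.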

[18] = target: Nuclear receptor subfamily 1 group I member 2 (Homo sapiens) (UniProt O75469); assay: CYP3A4 induction through human pregnane X receptor (PXR) by small molecules, qHTS assay (AID 1346984); note: % is set by controls: 0 for no effect and ±100 for the full control effect; nearly all actives have a fitted effect of over 40% in size
In short: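 DPX-2 HepG2 cells carrying a PXR response element and CYP3A4-promoter luciferase construct, treated with compounds 24 hr at 37C. Then P450-Glo CYP3A4 Luciferin-IPA substrate (3uM final) for 3 hr at 37C, One-Glo added, luminescence read.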

[19] = target: Nuclear receptor subfamily 1 group I member 2 (Homo sapiens) (UniProt O75469); assay: Human pregnane X receptor (PXR) activation by small molecules, qHTS assay (AID 1346985); note: % is set by controls: 0 for no effect and ±100 for the full control effect; nearly all actives have a fitted effect of over 40% in size
In short: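 DPX-2 cells (HepG2 co-transfected with a PXR response element and a CYP3A4-promoter luciferase construct) were seeded at 2,000 per well, rested 5 hr at 37C, then exposed to DMSO-dissolved compounds for 24 hr. Activation was read as luciferase luminescence.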

Nuclear receptor subfamily 1 group I member 2 (Homo sapiens), sequence (O75469 whole entry, looked up): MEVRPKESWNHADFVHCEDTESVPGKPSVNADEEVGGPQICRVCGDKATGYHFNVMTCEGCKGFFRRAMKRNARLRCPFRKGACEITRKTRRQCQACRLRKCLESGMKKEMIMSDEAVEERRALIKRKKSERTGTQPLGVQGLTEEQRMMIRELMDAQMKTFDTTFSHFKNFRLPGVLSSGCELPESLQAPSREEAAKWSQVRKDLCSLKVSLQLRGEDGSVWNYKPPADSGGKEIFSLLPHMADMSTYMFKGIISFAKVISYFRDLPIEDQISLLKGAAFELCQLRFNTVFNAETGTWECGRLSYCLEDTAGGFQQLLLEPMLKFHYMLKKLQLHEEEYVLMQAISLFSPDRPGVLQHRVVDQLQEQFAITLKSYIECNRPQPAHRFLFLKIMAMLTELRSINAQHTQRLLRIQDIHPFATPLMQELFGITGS
Acetylcholinesterase (Homo sapiens), sequence (P22303 whole entry, looked up): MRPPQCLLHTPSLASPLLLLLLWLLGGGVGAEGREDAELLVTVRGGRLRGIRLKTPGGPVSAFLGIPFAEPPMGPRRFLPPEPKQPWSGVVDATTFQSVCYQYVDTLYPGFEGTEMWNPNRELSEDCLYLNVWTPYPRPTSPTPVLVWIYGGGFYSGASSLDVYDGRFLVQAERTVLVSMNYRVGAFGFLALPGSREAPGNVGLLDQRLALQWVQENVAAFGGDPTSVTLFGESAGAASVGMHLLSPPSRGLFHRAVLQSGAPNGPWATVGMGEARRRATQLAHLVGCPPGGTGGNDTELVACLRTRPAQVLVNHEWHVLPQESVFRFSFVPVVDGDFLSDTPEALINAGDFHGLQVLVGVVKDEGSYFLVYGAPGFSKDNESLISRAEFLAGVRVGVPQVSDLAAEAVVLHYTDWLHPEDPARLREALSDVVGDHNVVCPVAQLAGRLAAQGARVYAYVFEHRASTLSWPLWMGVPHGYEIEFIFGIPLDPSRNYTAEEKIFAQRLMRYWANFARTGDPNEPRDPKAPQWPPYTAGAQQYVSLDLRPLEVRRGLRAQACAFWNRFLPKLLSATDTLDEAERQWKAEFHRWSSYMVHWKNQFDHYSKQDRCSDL
Nuclear receptor subfamily 1 group I member 2 (Rattus norvegicus), sequence (Q9R1A7 whole entry, looked up): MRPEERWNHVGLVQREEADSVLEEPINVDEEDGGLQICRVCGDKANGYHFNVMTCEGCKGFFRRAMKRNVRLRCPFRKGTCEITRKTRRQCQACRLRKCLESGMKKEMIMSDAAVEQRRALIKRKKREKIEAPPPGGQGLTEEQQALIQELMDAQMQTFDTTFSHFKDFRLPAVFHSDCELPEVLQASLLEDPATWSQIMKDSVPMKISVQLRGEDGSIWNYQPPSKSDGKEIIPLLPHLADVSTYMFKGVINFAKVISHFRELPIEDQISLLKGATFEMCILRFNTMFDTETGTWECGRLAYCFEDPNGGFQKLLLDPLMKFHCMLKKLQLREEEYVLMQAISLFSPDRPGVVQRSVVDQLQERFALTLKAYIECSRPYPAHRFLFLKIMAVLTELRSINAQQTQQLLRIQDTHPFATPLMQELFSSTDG
Thyrotropin-releasing hormone receptor (Homo sapiens), sequence (P34981 whole entry, looked up): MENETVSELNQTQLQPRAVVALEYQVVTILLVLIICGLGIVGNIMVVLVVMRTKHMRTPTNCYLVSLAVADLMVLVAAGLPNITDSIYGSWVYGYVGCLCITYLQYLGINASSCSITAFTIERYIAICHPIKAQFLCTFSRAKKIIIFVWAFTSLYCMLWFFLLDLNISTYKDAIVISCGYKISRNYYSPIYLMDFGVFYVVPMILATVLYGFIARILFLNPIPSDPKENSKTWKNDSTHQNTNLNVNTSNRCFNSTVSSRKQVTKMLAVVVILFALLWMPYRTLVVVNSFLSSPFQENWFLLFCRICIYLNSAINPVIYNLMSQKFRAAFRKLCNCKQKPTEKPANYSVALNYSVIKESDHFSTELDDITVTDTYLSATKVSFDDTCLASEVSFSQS
Progesterone receptor (Homo sapiens), sequence (P06401 whole entry, looked up): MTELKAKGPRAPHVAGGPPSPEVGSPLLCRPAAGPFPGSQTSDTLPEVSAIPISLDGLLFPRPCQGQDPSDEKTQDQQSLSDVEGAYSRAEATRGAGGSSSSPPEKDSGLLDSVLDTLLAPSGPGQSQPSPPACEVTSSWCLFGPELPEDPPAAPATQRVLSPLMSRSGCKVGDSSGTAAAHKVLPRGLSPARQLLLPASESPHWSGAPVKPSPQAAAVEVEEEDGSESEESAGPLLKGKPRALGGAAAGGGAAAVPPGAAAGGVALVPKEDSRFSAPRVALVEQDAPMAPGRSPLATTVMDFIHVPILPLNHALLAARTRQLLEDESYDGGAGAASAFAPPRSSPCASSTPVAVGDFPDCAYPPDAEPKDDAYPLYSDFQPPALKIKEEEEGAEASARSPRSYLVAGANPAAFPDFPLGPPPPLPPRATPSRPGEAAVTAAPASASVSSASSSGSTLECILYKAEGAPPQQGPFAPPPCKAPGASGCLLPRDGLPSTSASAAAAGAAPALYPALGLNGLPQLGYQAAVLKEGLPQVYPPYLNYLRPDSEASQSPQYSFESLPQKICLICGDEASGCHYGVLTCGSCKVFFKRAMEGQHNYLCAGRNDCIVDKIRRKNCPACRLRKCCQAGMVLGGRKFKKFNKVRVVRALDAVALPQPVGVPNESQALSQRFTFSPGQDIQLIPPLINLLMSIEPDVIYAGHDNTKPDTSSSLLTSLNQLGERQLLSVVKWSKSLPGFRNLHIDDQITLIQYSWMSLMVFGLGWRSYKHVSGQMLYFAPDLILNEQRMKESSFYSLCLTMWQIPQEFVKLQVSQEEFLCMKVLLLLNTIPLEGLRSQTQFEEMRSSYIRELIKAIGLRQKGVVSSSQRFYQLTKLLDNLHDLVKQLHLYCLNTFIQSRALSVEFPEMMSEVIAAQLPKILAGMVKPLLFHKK

CC(Cc1ccccc1)N(C)Cc1ccco1 (configuration not stated)
inactive: Potency [1] | Potency [2] | Potency [3] | outcome [4] | Potency [5] | Potency [6] | Potency [7] | Potency [8] | Potency [9] | Potency [10] | Potency [11] | Potency [12] | Potency [13] | Potency [14]

N#Cc1c2ccccc2cc2ccccc12
active: Potency [12] 27.3 µM
inactive: Potency [1] | Potency [2] | Potency [15] | Potency [3] | Potency [7] | Potency [8] | Potency [10] | Potency [13] | Potency [14]

CCCCCCC[CH2][Sn]([Cl])([Cl])[CH2]CCCCCCC
active: Potency [9] 54.4 µM | Potency [10] 68.5 µM
inactive: Potency [15] | Potency [3] | outcome [4] | Potency [5] | Potency [6] | Potency [11] | Potency [13] | Potency [14]

O=[N+]([O-])c1cc(C(F)(F)F)c(Cl)c([N+](=O)[O-])c1Nc1ncc(C(F)(F)F)cc1Cl
active: Potency [1] 24.3 µM | Potency [2] 27.3 µM | Potency [3] 43.6 µM | Potency [5] 15.1 µM | Potency [7] 17.2 µM | Potency [9] 5.45 µM | Potency [11] 54.5 µM | Potency [12] 8.63 µM
inactive: Potency [6] | Potency [8] | Potency [14]

Cc1ccc([N+](=O)[O-])[c]2c1[O][Hg]2
inactive: outcome [4] | Potency [8] | Potency [10]
active: Potency [1] 4.22 µM | Potency [15] 19 µM | Potency [3] 23.9 µM | Potency [7] 6.68 µM | Potency [9] 1.68 µM | Potency [11] 21.1 µM | Potency [12] 0.668 µM

COc1ccc2[nH]cc(CCN(C(C)C)C(C)C)c2c1
inactive: Potency [1] | Potency [15] | Potency [3] | outcome [4] | Potency [8] | Potency [9] | Potency [11] | Potency [12]

O=C1C2(Cl)C3(Cl)C4(Cl)C(Cl)(Cl)C5(Cl)C3(Cl)C1(Cl)C5(Cl)C24Cl (configuration not stated)
inactive: Potency [15] | outcome [4] | Potency [14]
active: Potency [16] 29.3 µM | Potency [5] 28.9 µM | Potency [6] 30.4 µM and 37.3 µM | Potency [7] 42.6 µM | Potency [8] 30.1 µM and 65.7 µM | Potency [9] 37.9 µM and 46.5 µM | Potency [11] 60.1 µM | Potency [12] 10.7 µM and 10.4 µM

C[C@]12C/C(=C/O)C(=O)C[C@@H]1CC[C@@H]1[C@@H]2CC[C@@]2(C)[C@H]1CC[C@]2(C)O
active: Potency [1] 69.2 µM | Potency [2] 77.7 µM | Potency [9] 43.7 µM
inactive: Potency [15] | Potency [3] | Potency [5] | Potency [6] | Potency [7] | Potency [8] | Potency [10] | Potency [11] | max activation [17] 1.42% | Potency [14]

[O]=[Cr](=[O])([OH])[O][Cr](=[O])(=[O])[OH]
inactive: Potency [1] | Potency [2] | outcome [4] | Potency [10] | max activation [17] -13.2% and 6.2% | Potency [18] | Potency [19] | Potency [14]
active: Potency [15] 27.8 µM and 24.5 µM | Potency [3] 24.8 µM and 24.5 µM | Potency [7] 8.71 µM and 6.1 µM | Potency [8] 9.78 µM and 13.7 µM | Potency [9] 7.77 µM and 15.3 µM | Potency [11] 5.5 µM and 4.85 µM | Potency [12] 8.71 µM and 9.67 µM

COC(=O)/C=C(\C)OP(=O)(OC)OC
inactive: Potency [1] | Potency [2] | Potency [3] | outcome [4] | Potency [5] | Potency [6] | Potency [7] | Potency [8] | Potency [9] | Potency [10] | Potency [11] | Potency [12]
active: Potency [15] 0.174 µM | Potency [13] 2.24 µM | Potency [14] 3.56 µM

c1ccc2c(c1)cc1ccc3cccc4ccc2c1c34
inactive: Potency [15] | Potency [3] | Potency [5] | Potency [6] | Potency [7] | Potency [10] | Potency [13] | Potency [14]
active: Potency [8] 6.99 µM | Potency [12] 5.55 µM
